Most compounds without a hit are left out; they make up all but 4.6% or so of the library.
sEH act – activators of human soluble epoxide hydrolase; P34913; purified human sEH enzymatic activity, activator screen; activation, % at 2 µM; actives 0.04% (n = 91,000); AID 717; in the data active = activation above about 37%
Target sequence (P34913 whole entry, looked up): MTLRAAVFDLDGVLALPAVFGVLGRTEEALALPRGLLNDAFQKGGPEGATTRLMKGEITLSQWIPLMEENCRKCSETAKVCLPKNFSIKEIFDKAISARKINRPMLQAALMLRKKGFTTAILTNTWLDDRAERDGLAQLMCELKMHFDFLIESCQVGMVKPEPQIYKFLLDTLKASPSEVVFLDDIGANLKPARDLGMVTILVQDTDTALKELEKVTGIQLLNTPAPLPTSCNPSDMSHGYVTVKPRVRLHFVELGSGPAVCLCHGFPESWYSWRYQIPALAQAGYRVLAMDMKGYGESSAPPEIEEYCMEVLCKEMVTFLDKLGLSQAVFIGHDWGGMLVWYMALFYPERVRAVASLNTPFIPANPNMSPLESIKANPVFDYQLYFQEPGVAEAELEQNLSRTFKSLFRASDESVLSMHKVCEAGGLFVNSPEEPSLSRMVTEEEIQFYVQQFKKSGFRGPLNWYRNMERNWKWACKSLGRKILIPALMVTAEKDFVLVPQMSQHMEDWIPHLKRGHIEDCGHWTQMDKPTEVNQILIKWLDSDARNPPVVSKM
HUVEC tox IL1B – toxic to HUVEC cells under IL-1B stimulation; HUVEC cell count loss, Hoechst imaging, IL-1B stimulated; cell count reduction, % at 2 µM; actives 0.41% (n = 94,000); AID 845;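 active = cell count reduction more than 3 SD above the screen-wide mean, cut at about 70% in these data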;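 note: normalized per plate to untreated control cells as the no-loss baseline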
NFkB transloc inh – blocks IL-1B driven NFkB nuclear translocation in HUVEC cells | inhibition, % at 2 µM | AID 796 | actives 0.43% (n = 94,000) | HUVEC IL-1B NFkB p65 nuclear translocation imaging;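 active = inhibition above about 30% together with a positive call from visual inspection of the well image, limit read from the data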;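 note: nuclear over cytoplasmic p65 intensity ratio measured by imaging; 0% = IL-1B stimulated DMSO wells and 100% = unstimulated DMSO wells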
Cav3 T inh – blocks human Cav3.2 T-type calcium channel | O95180 | Cav3.2-expressing cells, Fluo-4 calcium fluorescence FDSS; active compounds read low | B-score at 10 µM | actives 4% (n = 100,000);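 active = single-dose well whose peak fluorescence ratio is a statistical outlier from its plate by either plate-standardised score or position-corrected B-score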
sEH inhibitor – inhibitors of human soluble epoxide hydrolase; AID 707; inhibition, % at 2 µM; actives 0.34% (n = 91,000); P34913; recombinant human sEH enzymatic activity assay; in the data active = inhibition above about 80%
IL1B NFkB pot – enhances IL-1B driven NFkB nuclear translocation. HUVEC IL-1B NFkB p65 nuclear translocation imaging. activation, % at 2 µM. actives 0.3% (n = 94,000). AID 819;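 active = activation above 40%, about the mean plus 3 SD, also judged a hit on visual image review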;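 note: percent activation is computed from the nuclear over cytoplasmic p65 intensity ratio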
The depositor's hits bear a star; x = no result shown.

SMILES	sEH act	HUVEC tox IL1B	NFkB transloc inh	Cav3 T inh	sEH inhibitor	IL1B NFkB pot
O=C(O)C1CCCCN1S(=O)(=O)c1ccccc1 (centres undefined)	0	0	6	1.4	1	-6
Cc1nc2ccccc2c2oc(C(=O)NCC3COc4ccccc4O3)cc12 (centres undefined)	x	x	x	-5.3*	x	x
Cc1ccc(S(=O)(=O)Cn2nnnc2C(c2ccccc2)N2CCN(c3ccccc3)CC2)cc1 (centres undefined)	3	23	57*	-2.7	-2	-57
O=C(NCc1ccccc1)C(=O)NCC1OCCN1S(=O)(=O)c1ccc2c(c1)OCCO2 (centres undefined)	x	x	x	0.013	x	x
CC1(C)C2CCC1(CS(=O)(=O)N1CCOCC1)C(=O)C2 (centres undefined)	-10	3	0	0.077	11	0
COc1ccc(CCNC(=O)C2CCN(Cc3nc(-c4ccccc4F)oc3C)CC2)cc1OC	-17	-10	2	0.56	17	-2
CCCCCCn1c(C(C)NC(=O)c2ccco2)nc2ccccc21 (centres undefined)	11	-3	-1	-10*	-11	1
COc1ccc(CCC(=O)Nc2cc(Cl)ccc2OC)cc1	-4	6	2	-1.2	6	-2
COc1ccc(-n2ncc(S(=O)(=O)c3ccccc3)c2-c2ccc(Cl)cc2)cc1	-8	2	12	-6.7*	7	-12
N#Cc1nc(COc2ccccc2)oc1N1CCN(c2cccc(Cl)c2)CC1	8	-6	-10	-2.4	-8	11
Brc1ccc(C2=Nn3c(nnc3-c3cccnc3)SC2)s1	-1	-91	-13	0.16	-2	13
Cc1ccc2c(c1)C(O)(c1c(C)[nH]c3ccccc13)C(=O)N2 (centres undefined)	-5	-22	-11	-4.1*	8	11
O=C(CCc1nc(-c2cccs2)no1)NCc1ccc(F)cc1Cl	-53	-9	-4	-4.5*	52	4
CC/C(O)=C1\C(=O)CC(c2ccccc2)CC1=NCCc1c(C)[nH]c2ccc(C)cc12 (centres undefined)	x	x	x	-4.6*	x	x
CS(=O)(=O)N1CCC(C(=O)Nc2cccc(C(F)(F)F)c2)CC1	x	x	x	0.42	x	x
Cc1ccccc1OCC(=O)N1N=C(C(F)(F)F)CC1(O)C(C)(C)C (centres undefined)	-4	-39	10	-8.2*	6	-10
COc1ccc(C(=O)Nc2oc(-c3ccccc3)c(-c3ccccc3)c2C#N)cc1OC	x	x	x	-2.9	x	x
CCOC(=O)Cn1c(=NC(=O)CSC(C)=O)sc2cc(F)ccc21	-10	-36	-4	-7.5*	12	4
O=C(Nc1nc(-c2cccs2)cs1)c1ccc(Cl)s1	x	x	x	-4.1*	x	x
O=C(CN1CCN(Cc2ccccc2)C1=O)NCc1ccc(Cl)cc1	-4	19	19	-0.54	3	-19
Cc1nc2ccccc2c(=O)n1/N=C/c1cn(-c2ccccc2)nc1-c1cccs1	0	2	10	-4*	-1	-10
O=C(CN1CCC(c2nc3ccccc3[nH]2)CC1)Nc1ccc2c(c1)OCO2	-17	15	16	0.41	17	-16
Cc1cccnc1NC(=O)Nc1cccc(C(F)(F)F)c1	-3	-2	-8	-0.35	6	8
c1coc(CNc2nc3nonc3nc2NCc2ccco2)c1	-11	-48	52*	-3.2	12	-52
N#CC1=C(N)Oc2cc(O)ccc2C1c1ccncc1 (centres undefined)	6	-62	1	-4.6*	-2	-1
SMILES	sEH act	HUVEC tox IL1B	NFkB transloc inh	Cav3 T inh	sEH inhibitor	IL1B NFkB pot
CC(c1ccco1)N(C(=O)CSc1ccc(Br)cc1)c1ccccn1 (centres undefined)	0	-34	-15	-4.5*	3	15
COC(=O)c1ccc2c(c1)C(C)(C)C(/C=C/c1ccc(O)cc1)=[N+]2C	1	-6	34*	-4.4	-4	-34
CC1(C)CC(=O)C(CC(=O)NC(=O)NCc2ccccc2)=C(O)C1	-10	-6	-4	-0.43	13	4
O=C(C#Cc1cccc([N+](=O)[O-])c1)c1ccccc1	-6	-10	10	0.44	5	-10
CCCCN(CC(=O)Nc1c(C)cccc1CC)C(=O)SCC	9	-9	-32	-3.8*	-5	32
N#C/C(=C/c1ccc(N2CCOCC2)o1)c1nc2ccccc2[nH]1	-17	-6	13	-10*	20	-13
CC(=O)OCCN(Cc1ccccc1)Cc1ccc2c(c1)OCO2	12	-9	2	0.68	-11	-2
Cc1[nH]c2ccccc2c1Cc1n[nH]c(=S)o1	x	13	-46	0.94	x	46*
Cc1onc(-c2ccccc2Cl)c1C(=O)Nc1ccc(S(=O)(=O)NCC2CCCO2)cc1 (centres undefined)	3	-22	-37	-0.49	-5	37
Cc1cccnc1NC(=O)COc1ccc2oc3c(c2c1)CCCC3	-21	-26	2	-5.6*	25	-2
Brc1ccccc1-c1nnc(COc2cccc3cccnc23)o1	11	0	0	0.32	-13	0
CCOC(=O)CSc1nc2ccccc2n1CC(=O)N(C(C)C)C(C)C	8	-11	-13	1.2	-4	13
Cc1[nH]nc2c1C1(CCC(c3ccccc3)CC1)C(C#N)=C(N)O2 (centres undefined)	-5	86*	-7	-0.17	8	7
N=c1c2c(-c3ccccc3)c(-c3ccccc3)n(Cc3ccccc3)c2ncn1CCO	0	10	-10	-5.2*	3	10
COc1ccc(NC(=O)C2CCN(c3cc(C)nc(-c4ccccc4)n3)CC2)cc1	-72	-31	-6	-5.9*	72	6
CC1CCN(c2oc(-c3cccc4ccccc34)nc2C#N)CC1	7	94*	100*	0.00096	-9	-100
CCCNS(=O)(=O)c1ccc(OCC(=O)Nc2ccccc2F)cc1	-8	4	1	0.8	7	-1
CN(C)c1ccc(C=Nc2ccccc2)cc1	0	-13	1	0.48	3	-1
Cc1ccc(/C=N/NC(=O)CSc2nc3ccccc3n2C)s1	-10	-32	0	-1.6	12	0
